Source: PubChem BioAssay (EPA / NIEHS)
Calls of active or inactive are those of the source. The calls were made as follows: active = hit-call score of the fitted dose curve at least 0.9, where 1 is the maximum; inactive = score below 0.9.

What was measured:
Conditions in all cases: mRNA level, 48 h; actives raise or lower the signal
[1] = read-out: Potassium channel subfamily K member 1 (KCNK1), KCNK1 (gene 3775); assay: LTEA_HepaRG_KCNK1: Life Technologies and Expression Analysis (LTEA) Assay for Potassium channel subfamily K member 1 (KCNK1) using HepaRG (AID 2283511)
Outline: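 Differentiated HepaRG cells, 48 h exposure in serum-free induction medium with 0.5% DMSO; 8 concentrations, half-log from 100 uM, duplicate. KCNK1 mRNA by qRT-PCR, normalized to ACTB, GAPDH, POLR2A; bidirectional fit vs DMSO.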

[2] = read-out: Keratin 19 (KRT19), KRT19 (gene 3880); assay: LTEA_HepaRG_KRT19: Life Technologies and Expression Analysis (LTEA) Assay for Keratin 19 (KRT19) using HepaRG (AID 2283512)
Outline: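 KRT19 transcript levels, measured by Fluidigm qRT-PCR against three housekeeping genes, are fitted for gain or loss of signal relative to DMSO. Human HepaRG cells receive test chemicals (top 100 uM, half-log steps, 0.5% DMSO) for 48 hours.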

[3] = read-out: Lipase C (LIPC), LIPC (gene 3990); assay: LTEA_HepaRG_LIPC: Life Technologies and Expression Analysis (LTEA) Assay for Lipase C (LIPC) using HepaRG (AID 2283514)
Outline: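 HepaRG cells, 48 h after plating, treated in duplicate for 48 h in serum-free induction medium over 8 half-log concentrations from 100 uM, 0.5% DMSO. LIPC mRNA by TaqMan qRT-PCR normalized to ACTB/GAPDH/POLR2A; bidirectional fit versus DMSO.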

[4] = read-out: Lipoprotein lipase (LPL), LPL (gene 4023); assay: LTEA_HepaRG_LPL: Life Technologies and Expression Analysis (LTEA) Assay for Lipoprotein lipase (LPL) using HepaRG (AID 2283515)
Outline: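 Differentiated HepaRG cells, plated 48 h, then exposed 48 h in serum-free induction medium to 8 concentrations (top 100 uM, half-log steps) in 0.5% DMSO, duplicate. LPL mRNA measured by qRT-PCR, normalized to ACTB, GAPDH and POLR2A.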

[5] = read-out: MicroRNA 122 (MIR122), gene 406906; assay: LTEA_HepaRG_MIR122: Life Technologies and Expression Analysis (LTEA) Assay for MicroRNA 122 (MIR122) using HepaRG (AID 2283516); also: the transcript read is the microRNA miR-122
Outline: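 Differentiated human HepaRG cells were exposed 48 h in serum-free induction medium to eight half-log concentrations (top 100 uM, 0.5% DMSO). Transcript level was measured by TaqMan qRT-PCR, normalized to ACTB, GAPDH and POLR2A, and fitted bidirectionally versus DMSO.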

[6] = read-out: matrix metalloproteinase-10 (MMP10), MMP10 (gene 4319); assay: LTEA_HepaRG_MMP10: Life Technologies and Expression Analysis (LTEA) Assay for matrix metalloproteinase-10 (MMP10) using HepaRG (AID 2283517)
Outline: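 Differentiated HepaRG cells in serum-free induction medium exposed 48 h in duplicate to 8-point half-log series up to 100 uM in 0.5% DMSO. mRNA quantified by qRT-PCR, normalised to ACTB, GAPDH, POLR2A; bidirectional fit versus DMSO.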

MYC, MYC (gene 4609) = assay: LTEA_HepaRG_MYC: Life Technologies and Expression Analysis (LTEA) Assay for MYC using HepaRG (AID 2283518)
Outline: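 HepaRG, ~100,000 cells/well, collagen I; 48 h plating; serum-free induction medium; 48 h dosing, duplicate, 100 uM top, half-log, 0.5% DMSO; total RNA → qRT-PCR MYC; gain/loss fit vs DMSO.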

[7] = read-out: matrix metalloproteinase-3 (MMP3), MMP3 (gene 4314); assay: LTEA_HepaRG_MMP3: Life Technologies and Expression Analysis (LTEA) Assay for matrix metalloproteinase-3 (MMP3) using HepaRG (AID 2283519)
Outline: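 HepaRG cells (~100,000/well) in serum-free induction medium were dosed in duplicate for 48 h with an 8-point half-log series from 100 uM, 0.5% DMSO. MMP3 mRNA was quantified by Fluidigm TaqMan qRT-PCR, normalized to three housekeeping genes.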

[8] = read-out: Paternally Expressed 10 (PEG10), PEG10 (gene 23089); assay: LTEA_HepaRG_PEG10: Life Technologies and Expression Analysis (LTEA) Assay for Paternally Expressed 10 (PEG10) using HepaRG (AID 2283520)
Outline: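 Differentiated HepaRG cells, plated 48 h then switched to serum-free induction medium, were exposed in duplicate for 48 h to eight half-log concentrations topping at 100 uM in 0.5% DMSO. PEG10 mRNA was quantified by TaqMan qRT-PCR, normalised to ACTB, GAPDH and POLR2A.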

[9] = read-out: Nuclear factor NF-kappa-B p105 subunit (Homo sapiens) (UniProt P19838); assay: LTEA_HepaRG_NFKB1: Life Technologies and Expression Analysis (LTEA) Assay for Nuclear Factor Kappa B Subunit 1 (NFKB1) using HepaRG (AID 2283521);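 also: TaqMan qRT-PCR transcript normalised to ACTB GAPDH and POLR2A housekeeping genes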
Outline: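 HepaRG, 48 h exposure; 8-pt half-log series from 100 uM in 0.5% DMSO; duplicates. Readout: NFKB1 mRNA by qRT-PCR (Fluidigm arrays), housekeeping-normalized. Gain/loss fit vs DMSO baseline.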

[10] = read-out: Protein phosphatase 2A (PPP2R4), PTPA (gene 5524); assay: LTEA_HepaRG_PPP2R4: Life Technologies and Expression Analysis (LTEA) Assay for Protein phosphatase 2A (PPP2R4) using HepaRG (AID 2283522)
Outline: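 Differentiated HepaRG cells in serum-free induction medium were exposed in duplicate for 48 h to eight concentrations, top 100 uM with half-log dilutions, in 0.5% DMSO. PPP2R4 mRNA was quantified by TaqMan qRT-PCR, normalized to ACTB, GAPDH and POLR2A.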

[11] = read-out: Phosphatase and tensin (PTEN), PTEN (gene 5728); assay: LTEA_HepaRG_PTEN: Life Technologies and Expression Analysis (LTEA) Assay for Phosphatase and tensin (PTEN) using HepaRG (AID 2283523)
Outline: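 HepaRG cells, 48 h after plating, exposed in duplicate for 48 h in serum-free induction medium to 8 half-log concentrations up to 100 uM (0.5% DMSO). PTEN mRNA by qRT-PCR, normalized to ACTB, GAPDH, POLR2A; bidirectional fit versus DMSO.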

[12] = read-out: solute carrier (SLC22A1), SLC22A1 (gene 6580); assay: LTEA_HepaRG_SLC22A1: Life Technologies and Expression Analysis (LTEA) Assay for solute carrier (SLC22A1) using HepaRG (AID 2283524)
Outline: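 Differentiated human HepaRG cells in serum-free induction medium, exposed 48 h in duplicate to 8-point half-log series from 100 µM top in 0.5% DMSO. SLC22A1 mRNA by TaqMan qRT-PCR normalized to ACTB, GAPDH, POLR2A; bidirectional fit versus DMSO.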

[13] = read-out: Pyruvate Dehydrogenase Kinase 4 (PDK4), PDK4 (gene 5166); assay: LTEA_HepaRG_PDK4: Life Technologies and Expression Analysis (LTEA) Assay for Pyruvate Dehydrogenase Kinase 4 (PDK4) using HepaRG (AID 2283525)
Outline: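 HepaRG cells plated 48 h, then switched to serum-free induction medium and exposed in duplicate for 48 h to 8 half-log concentrations from 100 uM in 0.5% DMSO. PDK4 mRNA measured by qRT-PCR, normalized to ACTB, GAPDH and POLR2A; bidirectional fit versus DMSO.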

[14] = read-out: NAD(P)H dehydrogenase [quinone] 1 (NQO1), NQO1 (gene 1728); assay: LTEA_HepaRG_NQO1: Life Technologies and Expression Analysis (LTEA) Assay for NAD(P)H dehydrogenase [quinone] 1 (NQO1) using HepaRG (AID 2283526)
Outline: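 Differentiated HepaRG cells, plated 48 h and then switched to serum-free induction medium, were exposed in duplicate for 48 h to 8-point half-log concentrations up to 100 uM in 0.5% DMSO. mRNA measured by qRT-PCR, normalized to ACTB, GAPDH, POLR2A; bidirectional fit versus DMSO.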

[15] = read-out: Nuclear factor erythroid 2-related factor 2 (Homo sapiens) (UniProt Q16236); assay: LTEA_HepaRG_NFE2L2: Life Technologies and Expression Analysis (LTEA) Assay for Nuclear factor erythroid 2-related factor 2 (NFE2L2) Transcription Factor using HepaRG (AID 2283527);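 also: TaqMan qRT-PCR transcript level normalised to ACTB GAPDH and POLR2A housekeeping genes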
Outline: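 Differentiated human HepaRG cells, serum-free induction medium, exposed 48 h in duplicate to eight half-log concentrations up to 100 uM in 0.5% DMSO. NFE2L2 mRNA by Fluidigm TaqMan qRT-PCR, normalised to ACTB, GAPDH, POLR2A; bidirectional change versus DMSO.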

[16] = read-out: succinate dehydrogenase complex iron sulfur subunit B (SDHB), SDHB (gene 6390); assay: LTEA_HepaRG_SDHB: Life Technologies and Expression Analysis (LTEA) Assay for succinate dehydrogenase complex iron sulfur subunit B (SDHB) using HepaRG (AID 2283528)
Outline: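 Readout is SDHB transcript level by qRT-PCR, normalised to three housekeeping genes and fitted bidirectionally against 0.5% DMSO vehicle. Human HepaRG cells were treated for 48 h at up to 100 uM.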

[17] = read-out: solute carrier (SLCO1B1), SLCO1B1 (gene 10599); assay: LTEA_HepaRG_SLCO1B1: Life Technologies and Expression Analysis (LTEA) Assay for solute carrier (SLCO1B1) using HepaRG (AID 2283530)
Outline: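 HepaRG, serum-free induction medium, 48 h dosing, 8-pt half-log from 100 uM, 0.5% DMSO vehicle, duplicates. Readout: SLCO1B1 mRNA, qRT-PCR, ACTB/GAPDH/POLR2A normalization; up or down fit vs DMSO.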

Measured: AC50

Nuclear factor NF-kappa-B p105 subunit (Homo sapiens), sequence (P19838 whole entry, looked up): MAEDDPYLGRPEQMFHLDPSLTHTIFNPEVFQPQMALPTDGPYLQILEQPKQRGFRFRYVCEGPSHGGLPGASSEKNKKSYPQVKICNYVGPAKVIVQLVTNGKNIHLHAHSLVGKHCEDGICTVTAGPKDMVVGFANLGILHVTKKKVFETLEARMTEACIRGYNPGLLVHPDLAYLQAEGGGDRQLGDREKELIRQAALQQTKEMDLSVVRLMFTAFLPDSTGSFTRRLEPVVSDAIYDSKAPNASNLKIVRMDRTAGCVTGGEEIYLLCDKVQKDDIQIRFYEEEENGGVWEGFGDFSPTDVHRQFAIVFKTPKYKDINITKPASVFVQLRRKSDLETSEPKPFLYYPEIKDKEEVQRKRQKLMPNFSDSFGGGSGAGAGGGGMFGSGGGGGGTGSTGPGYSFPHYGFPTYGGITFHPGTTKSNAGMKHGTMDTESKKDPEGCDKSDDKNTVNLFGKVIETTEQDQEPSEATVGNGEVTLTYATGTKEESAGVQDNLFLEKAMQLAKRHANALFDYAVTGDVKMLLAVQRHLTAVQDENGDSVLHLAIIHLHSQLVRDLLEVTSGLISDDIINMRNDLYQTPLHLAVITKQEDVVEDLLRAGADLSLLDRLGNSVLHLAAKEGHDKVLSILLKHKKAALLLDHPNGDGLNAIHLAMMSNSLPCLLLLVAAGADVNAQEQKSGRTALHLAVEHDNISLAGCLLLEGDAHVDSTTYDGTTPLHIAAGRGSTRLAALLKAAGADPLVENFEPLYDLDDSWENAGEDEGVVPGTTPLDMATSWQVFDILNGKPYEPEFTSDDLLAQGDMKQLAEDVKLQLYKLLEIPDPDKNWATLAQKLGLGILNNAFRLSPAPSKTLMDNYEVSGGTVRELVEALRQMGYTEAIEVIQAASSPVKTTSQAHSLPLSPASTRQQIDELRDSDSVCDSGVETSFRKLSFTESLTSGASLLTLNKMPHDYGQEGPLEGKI
Nuclear factor erythroid 2-related factor 2 (Homo sapiens), sequence (Q16236 whole entry, looked up): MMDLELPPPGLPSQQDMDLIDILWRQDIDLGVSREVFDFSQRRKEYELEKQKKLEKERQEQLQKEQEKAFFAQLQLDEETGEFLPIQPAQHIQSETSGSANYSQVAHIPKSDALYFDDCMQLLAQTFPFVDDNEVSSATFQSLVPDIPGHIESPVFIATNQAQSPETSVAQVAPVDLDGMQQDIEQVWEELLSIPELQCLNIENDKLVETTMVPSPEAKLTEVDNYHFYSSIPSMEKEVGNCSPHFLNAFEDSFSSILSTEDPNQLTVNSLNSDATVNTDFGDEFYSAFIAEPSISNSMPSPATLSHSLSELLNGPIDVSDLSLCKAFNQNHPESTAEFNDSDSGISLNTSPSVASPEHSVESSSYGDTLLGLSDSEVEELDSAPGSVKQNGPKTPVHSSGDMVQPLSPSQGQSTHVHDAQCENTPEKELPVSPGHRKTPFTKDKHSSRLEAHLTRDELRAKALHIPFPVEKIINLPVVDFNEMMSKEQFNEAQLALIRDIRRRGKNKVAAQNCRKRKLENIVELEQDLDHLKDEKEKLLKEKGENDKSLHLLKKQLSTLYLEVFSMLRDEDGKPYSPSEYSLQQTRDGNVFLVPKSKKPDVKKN

[N-]=[N+]=[N-]
active: [2] 64.8 µM | [3] 81.1 µM | [4] 72.3 µM | MYC, MYC (gene 4609) 80 µM | [13] 71.7 µM | [16] 50 µM
inactive: all other assays above

CSC(C)(C)C=NO
not listed: [9]
inactive: all other assays above

CCCN(CCC)c1c([N+](=O)[O-])cc(C(C)C)cc1[N+](=O)[O-]
active: [4] 12.5 µM | [8] 43.3 µM | [12] 77.4 µM | [13] 20.9 µM
not listed: [9]
inactive: all other assays above

Cc1ccc([N+](=O)[O-])cc1C
inactive: all assays above

O=C(O)C(Cl)Cl
not listed: [9]
inactive: all other assays above

CCOS(=O)(=O)OCC
not listed: [9]
inactive: all other assays above

c1ccc2c(c1)Nc1ccccc1S2
active: [2] 41.5 µM | [4] 65 µM | [8] 77.1 µM
not listed: [9]
inactive: all other assays above

CCNc1nc(Cl)nc(NC(C)(C)C)n1
active: [2] 10.7 µM | [8] 17.4 µM
inactive: all other assays above

OCC1CO1 (stereo not given)
not listed: [9]
inactive: all other assays above

Cc1ccc(N)cc1N
active: [13] 36.3 µM
inactive: all other assays above

ClC(Cl)(Cl)c1ccccc1
not listed: [9] | [15]
inactive: all other assays above
